# Experimental data published in PubChem BioAssay.
# Unmarked numbers belong to inactive results. Activity calls are given as the source filed them.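 Rule for the calls, unless noted: active = inhibition at or above 50% at 10 µM; inactive = inhibition below 50%.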
# Experiment: inhibitors of Sendai virus-induced IRF3 signaling, primary screen, TLR/RLR signaling modifier project, cell-based, Sendai virus stimulus, luciferase, 10K MLSCN set (AID 602276);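 note: firefly luciferase from ISG56 promoter only with Renilla not read in this screen; 0% = Sendai virus plus DMSO and 100% = medium plus DMSO without virus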
# Settings: HEK293 RL24 IRF3 luciferase reporter, at 10 µM, active compounds read high
row,Structure (SMILES),inhibition [%]
1,CC(=O)c1c(C)[nH]c(C(=O)Nc2ccc3c(c2)OCCO3)c1C,-15.9
2,O=c1cc(-c2ccccc2)[nH]c2nc3ccccc3n12,40.6
3,Cc1cccc(-n2c(Cc3cc(=O)[nH]c(=O)[nH]3)nnc2SCC(=O)NCc2ccco2)c1,12.7
4,O=C(COc1nnc2ccccn12)N1CCN(S(=O)(=O)c2ccccc2)CC1,-12.4
5,Cc1cc(N2C(=O)C3C4C=CC(C4)C3C2=O)ccc1Br (stereo not given),-31.9
6,Cc1ccc(S(=O)(=O)N(CC(=O)N2CCOCC2)CC(=O)N2CCOCC2)cc1,13
7,COc1ccc(C2=NOC(C(=O)NCc3ccc(F)cc3)C2)cc1OC (stereo not given),22.8
8,COCCCNS(=O)(=O)c1ccc2c(c1)CCN2C(C)=O,15.1
9,COc1ccc(C(NC(=O)c2ccco2)c2ccc(OC)c(OC)c2)cc1 (stereo not given),6.11
10,CCC(C)N=C1SCC(C)(/C=N/O)S1 (stereo not given),9.86
11,COc1ccc(-c2noc(CCC(=O)Nc3nc4ccccc4s3)n2)cc1,-7.62
12,CCCC1(C(=O)OCC)NC(c2ccc(N(C)C)cc2)C2C(=O)N(c3ccccc3)C(=O)C21 (stereo not given),8.02
13,Cc1nnc(SCC(=O)Nc2ccc3c4c(cccc24)CC3)n1C,15.8
14,CCCCCC1NC(=O)NC1CCCCCC(=O)O (stereo not given),14.6
15,O=C(Nc1ccccc1C(=O)N1CCCCCC1)c1cccc(S(=O)(=O)N2CCOCC2)c1,3.13
16,CC(C(=O)c1ccccc1)n1cnc2ccccc2c1=O (stereo not given),1.21
17,COc1cc(OC)c(C(=O)Nc2ncn[nH]2)cc1OC,17.7
18,CCOC(=O)C1=C(Cn2cnc3ccccc32)NC(=O)NC1c1cc(C)ccc1C (stereo not given),27.2
19,CCOC(=O)c1c(NC(=O)CSc2nnc(-c3cccnc3)o2)sc(C)c1C,3.63
20,CC(=O)c1cc2c(=O)c3cc(C)ccc3oc2nc1C,-28.2

row,Structure (SMILES),inhibition [%]
1,COc1ccc(NC(=O)CSc2nnc(-c3ccncc3)n2CC2CCCO2)c(OC)c1 (stereo not given),7.58
2,CCOC(=O)c1ccccc1NC(=O)COC(=O)C1=COCCO1,15.1
3,CCN(Cc1nc2cc(OC)c(OC)cc2c(=O)[nH]1)C(=O)c1ccc(S(=O)(=O)N(C)C)cc1,13.8
4,COc1ccc(Cc2nn3c(-c4cc(OC)c(OC)c(OC)c4)nnc3s2)cc1,14.7
5,Cc1nc(NC(=O)C2CC3CCCC(C2)C3=O)sc1C (stereo not given),-54.4
6,O=S(=O)(NC1=NCCC1)c1cccs1,8.22
7,O=C(COC(=O)C1=COCCO1)Nc1ccccc1Oc1ccccc1,1.11
8,O=C(CSc1nc(-c2ccco2)cc(C(F)(F)F)n1)N1CCCc2ccccc21,19
9,O=c1oc2ccccc2n1CCc1ccccc1,-4.32
10,CS(=O)(=O)N(CC(=O)O)c1cccc(Cl)c1,-12.6
11,O=C(OCC(=O)N1CCCC1)c1cncc(Br)c1,11.4
12,O=C(O)C1CC(=O)N(Cc2ccccc2)C1 (stereo not given),16.7
13,CC(C(=O)Oc1ccc2c(c1)OCO2)N1C(=O)c2ccccc2C1=O (stereo not given),23.3
14,COc1cccc(-n2nnnc2SCC(=O)NCc2ccco2)c1,19.3
15,CCOC(=O)c1cccc(NC(=O)CCn2nnc3ccccc32)c1,18.4
16,Clc1ccc(Cl)c(-c2nn3c(COc4ccccc4)nnc3s2)c1,23.3
17,Nc1nnc(SCC(=O)N2CCN(c3ccccc3)CC2)n1-c1ccccc1,10.7
18,C=CCn1c(C)cc(C(=O)CSc2nc3ccccc3c(=O)[nH]2)c1C,-41.3
19,c1ccc(-c2cn3cccnc3n2)cc1,-12.5
20,C#CC(CO)N(CCN(Cc1ccccc1)C(C#C)CO)Cc1ccccc1 (stereo not given),15.5

# Experiment: inhibitors of poly I:C-induced TLR3 signaling, primary screen, cell-based, poly I:C stimulus, luciferase, 10K MLSCN set (AID 602277;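 active = inhibition of the reporter signal at or above 50%; inactive = inhibition below 50%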)
# Settings: HEK293-TLR3 RL24 IRF3 luciferase reporter, at 10 µM, active compounds read high
row,Structure (SMILES),inhibition
1,CC(=O)c1c(C)[nH]c(C(=O)Nc2ccc3c(c2)OCCO3)c1C,-58%
2,O=c1cc(-c2ccccc2)[nH]c2nc3ccccc3n12,27%
3,Cc1cccc(-n2c(Cc3cc(=O)[nH]c(=O)[nH]3)nnc2SCC(=O)NCc2ccco2)c1,7.93%
4,O=C(COc1nnc2ccccn12)N1CCN(S(=O)(=O)c2ccccc2)CC1,98.8% (active)
5,Cc1cc(N2C(=O)C3C4C=CC(C4)C3C2=O)ccc1Br (stereo not given),100% (active)
6,Cc1ccc(S(=O)(=O)N(CC(=O)N2CCOCC2)CC(=O)N2CCOCC2)cc1,27.1%
7,COc1ccc(C2=NOC(C(=O)NCc3ccc(F)cc3)C2)cc1OC (stereo not given),82.8% (active)
8,COCCCNS(=O)(=O)c1ccc2c(c1)CCN2C(C)=O,15%
9,COc1ccc(C(NC(=O)c2ccco2)c2ccc(OC)c(OC)c2)cc1 (stereo not given),18.1%
10,CCC(C)N=C1SCC(C)(/C=N/O)S1 (stereo not given),2.1%
11,COc1ccc(-c2noc(CCC(=O)Nc3nc4ccccc4s3)n2)cc1,-8.39%
12,CCCC1(C(=O)OCC)NC(c2ccc(N(C)C)cc2)C2C(=O)N(c3ccccc3)C(=O)C21 (stereo not given),20.7%
13,Cc1nnc(SCC(=O)Nc2ccc3c4c(cccc24)CC3)n1C,5.58%
14,CCCCCC1NC(=O)NC1CCCCCC(=O)O (stereo not given),18.6%
15,O=C(Nc1ccccc1C(=O)N1CCCCCC1)c1cccc(S(=O)(=O)N2CCOCC2)c1,10.6%
16,CC(C(=O)c1ccccc1)n1cnc2ccccc2c1=O (stereo not given),10.7%
17,COc1cc(OC)c(C(=O)Nc2ncn[nH]2)cc1OC,19.5%
18,CCOC(=O)C1=C(Cn2cnc3ccccc32)NC(=O)NC1c1cc(C)ccc1C (stereo not given),19%
19,CCOC(=O)c1c(NC(=O)CSc2nnc(-c3cccnc3)o2)sc(C)c1C,16.6%
20,CC(=O)c1cc2c(=O)c3cc(C)ccc3oc2nc1C,-91.3%

row,Structure (SMILES),inhibition
1,COc1ccc(NC(=O)CSc2nnc(-c3ccncc3)n2CC2CCCO2)c(OC)c1 (stereo not given),28%
2,CCOC(=O)c1ccccc1NC(=O)COC(=O)C1=COCCO1,2.55%
3,CCN(Cc1nc2cc(OC)c(OC)cc2c(=O)[nH]1)C(=O)c1ccc(S(=O)(=O)N(C)C)cc1,28.7%
4,COc1ccc(Cc2nn3c(-c4cc(OC)c(OC)c(OC)c4)nnc3s2)cc1,-1.58%
5,Cc1nc(NC(=O)C2CC3CCCC(C2)C3=O)sc1C (stereo not given),-87.2%
6,O=S(=O)(NC1=NCCC1)c1cccs1,5.63%
7,O=C(COC(=O)C1=COCCO1)Nc1ccccc1Oc1ccccc1,8.4%
8,O=C(CSc1nc(-c2ccco2)cc(C(F)(F)F)n1)N1CCCc2ccccc21,13.4%
9,O=c1oc2ccccc2n1CCc1ccccc1,-4.85%
10,CS(=O)(=O)N(CC(=O)O)c1cccc(Cl)c1,-6.52%
11,O=C(OCC(=O)N1CCCC1)c1cncc(Br)c1,0.097%
12,O=C(O)C1CC(=O)N(Cc2ccccc2)C1 (stereo not given),17%
13,CC(C(=O)Oc1ccc2c(c1)OCO2)N1C(=O)c2ccccc2C1=O (stereo not given),27.7%
14,COc1cccc(-n2nnnc2SCC(=O)NCc2ccco2)c1,21.4%
15,CCOC(=O)c1cccc(NC(=O)CCn2nnc3ccccc32)c1,8.84%
16,Clc1ccc(Cl)c(-c2nn3c(COc4ccccc4)nnc3s2)c1,23.2%
17,Nc1nnc(SCC(=O)N2CCN(c3ccccc3)CC2)n1-c1ccccc1,21.1%
18,C=CCn1c(C)cc(C(=O)CSc2nc3ccccc3c(=O)[nH]2)c1C,-75.7%
19,c1ccc(-c2cn3cccnc3n2)cc1,-40.2%
20,C#CC(CO)N(CCN(Cc1ccccc1)C(C#C)CO)Cc1ccccc1 (stereo not given),20.6%
